# Shown are actives, neighbours in structure and some others; about 15% of the full set was active somewhere.
# DT40 TDP1 CPT: qHTS for Inhibitors of human tyrosyl-DNA phosphodiesterase 1 (TDP1): qHTS in cells in presence of CPT; chicken DT40 Tdp1-/-;hTDP1 cells + 20 nM CPT, ATP luminescence, 48 h; hit rate 12% among 420,000; Potency, µM (series often up to 46.2 µM), for the others: at the top dose activity change, negative = growth inhibition, actives largely listed as inhibitors; further: nearly all actives have a fitted effect of over 55% in size
#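 Chicken DT40 Tdp1-/- cells complemented with human TDP1, 400 cells/well, exposed to compounds plus 20 nM camptothecin for at least 48 h at 37 C; viability read as ATP content by CellTiter-Glo luminescence.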
# VP16 counter: VP16 counterscreen qHTS for inhibitors of ROR gamma transcriptional activity; Drosophila S2 Gal4-VP16 UAS-luciferase, luminescence, 20 h; AID 2546, 2010; Potency, µM (series often up to 53.6 µM), for the others: top-dose activity, negative = inhibition, usual class: inhibitors; hit rate 3.5% among 310,000;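 further: Gal4-VP16 expression switched on by copper sulfate through the metallothionein promoter; nearly all actives have a fitted effect of over 50% in size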
# 12-LOX inh: Primary qHTS assay for inhibitors of human arachidonate 12S-lipoxygenase (ALOX12): Round 2 | purified 12hLO, xylenol orange hydroperoxide absorbance | hit rate 1.1% among 580,000 | AID 1671190, 2021 | Potency, µM (titrated, usually from 108 µM), for inactives: top-dose activity change, negative = inhibition, actives largely listed as inhibitors
# Target sequence (P18054 whole entry, looked up): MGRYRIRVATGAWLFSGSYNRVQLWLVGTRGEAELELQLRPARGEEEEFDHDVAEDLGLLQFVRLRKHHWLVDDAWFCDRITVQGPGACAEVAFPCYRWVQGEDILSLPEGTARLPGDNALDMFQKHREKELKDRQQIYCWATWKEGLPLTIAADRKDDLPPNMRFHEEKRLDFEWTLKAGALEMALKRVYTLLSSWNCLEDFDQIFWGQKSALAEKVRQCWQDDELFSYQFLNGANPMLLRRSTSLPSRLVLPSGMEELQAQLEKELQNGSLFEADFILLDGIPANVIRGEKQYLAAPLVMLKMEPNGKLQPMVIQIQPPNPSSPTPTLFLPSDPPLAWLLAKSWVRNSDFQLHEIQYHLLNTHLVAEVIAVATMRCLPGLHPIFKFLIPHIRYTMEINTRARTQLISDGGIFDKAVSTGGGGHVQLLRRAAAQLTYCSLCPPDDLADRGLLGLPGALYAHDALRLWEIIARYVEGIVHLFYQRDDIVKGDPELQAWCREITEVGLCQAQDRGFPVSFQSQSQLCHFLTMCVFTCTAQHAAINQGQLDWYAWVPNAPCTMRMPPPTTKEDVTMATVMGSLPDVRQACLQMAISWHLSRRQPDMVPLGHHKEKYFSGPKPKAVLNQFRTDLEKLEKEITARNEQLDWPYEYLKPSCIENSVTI
#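 Hydroperoxide product was detected by ferrous iron/xylenol orange as the 573 to 405 nm absorbance ratio. Arachidonic acid at 40 uM (final) was turned over for 30 min at room temperature by 150 nM human 12hLO, pH 7.0 Hepes buffer, after 15 min compound preincubation.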
# TDP1 cell noCPT: qHTS for Inhibitors of human tyrosyl-DNA phosphodiesterase 1 (TDP1): qHTS in cells in absence of CPT; DT40 Tdp1-/- hTDP1 cells, no CPT, ATP luminescence, 48 h; Potency, µM (highest dose often 46.2 µM), for inactives: at the highest dose activity change, negative = growth inhibition, hits mostly inhibitors; hit rate 15% among 420,000; further: nearly all actives have a fitted effect of over 55% in size
#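 Camptothecin absent (DMSO only). Human TDP1-complemented DT40 knockout cells, 400 cells/well, 37 °C for minimum 48 hr; ATP measured via CellTiter-Glo, 30 min dark incubation, luminescence.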
# ELG1 repair inh: qHTS screen for small molecules that inhibit ELG1-dependent DNA repair in human embryonic kidney (HEK293T) cells expressing luciferase-tagged ELG1 | HEK293T ELG1-luciferase reporter, luminescence, 16 h; DNA damage induced by 5-fluorouridine | Potency, µM (doses to about 46.1 µM), inactives show at the top dose activity change, negative = inhibition, actives largely listed as inhibitors | hit rate 2.3% among 330,000; further: nearly all actives have a fitted effect of over 55% in size
#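 5-Fluorouridine DNA damage + compound/DMSO, 2,000 cells/well, 16 h, 37 °C/5% CO2. ONE-Glo, 30 min RT, luminescence. Readout = decrease in reporter signal.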
# RORgamma inh: qHTS for inhibitors of ROR gamma transcriptional activity; Nuclear receptor ROR-gamma (Mus musculus), P51450; Drosophila S2 Gal4-RORgamma UAS-luciferase reporter, 20 h; Potency, µM (series often up to 53.6 µM), inactives show at the highest dose activity change, negative = inhibition, most hits filed as inhibitors; hit rate 5.4% among 310,000; further: nearly all actives have a fitted effect of over 60% in size
#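 Drosophila Schneider cells stably carrying a metallothionein-driven Gal4 DBD–ROR gamma fusion and a UAS-Photinus luciferase reporter were exposed to compound for 1 hr, then induced with copper sulfate (700 uM final) for 20 hr at ambient temperature before luminescence reading.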
# Starred values were filed as active, the others as inactive; ? = inconclusive; · = not tested or not shown; ! = a repeat was not active; [ ] = remark or other dose. The call rests on the fitted dose curve; in most records, active means well fitted curve in the direction sought with a large enough effect; inconclusive means small, poorly fitted or top-dose-only effect, or another doubt; inactive means no such curve, though single readings can be large; an effect the other way counts as inactive or inconclusive. On the % scale 0 is the no-effect control and ±100 the full control effect; potency means the concentration at half of the fitted maximal effect.
SMILES,DT40 TDP1 CPT,VP16 counter,12-LOX inh,TDP1 cell noCPT,ELG1 repair inh,RORgamma inh
OC1CCCN(C(=S)Nc2ccc(SC(F)F)cc2)C1 (stereo not given),1%,-1%,8%,0%,?,12%
CCCC(=O)NC(=S)Nc1ccc(S(=O)(=O)Nc2ccc(OCC)cc2)cc1,12µM*,?,?,?,?,?
COC(=O)c1sc(NC(=O)C2c3ccccc3Oc3ccccc32)c(C#N)c1C,·,·,1%,·,·,·
O=C(Nc1ccc2c(c1)N(S(=O)(=O)c1cccs1)CCC2)c1c(F)cccc1F,?,·,-3%,16µM*,?,·
CC1CCC(NC(=O)c2ccc(CNc3c(NC4CCCCC4)c(=O)c3=O)cc2)CC1 (stereo not given),5%,-3%,6%[57.4 µM],-13%,11%,0%
CCOC(=O)c1ccc(N2C(=O)C=CC2=O)cc1,0.82µM*,7.1µM*,·,1µM*,-1%,10%
Cc1cc(C)cc(NC(=O)CN2CCCN(S(=O)(=O)c3ccc(Br)s3)CC2)c1,?,0%,-15%,?,-21%,-2%
Cc1ccc(S(=O)(=O)/N=C(/Nc2nc(C)cs2)c2ccccc2)cc1,1%,·,?,-4%,0%,·
Cc1ccc(CNS(=O)(=O)c2ccc3c(c2)C(C)(C)C(=O)N3C)cc1,8%,-8%,251%,-27%,1%,17%
CN(C)c1ccc(/C=C/c2nc3ccccc3s2)c(Cl)c1,?,·,·,14µM*,·,·
COC(=O)C1C(=O)C2=C(CC1C)NC(C)=C(C(=O)OC(C)C)C2c1ccc(C)o1 (stereo not given),-10%,14%,22%,-1%,11%,31%
COc1ccc(CCn2c(NN)nc3c2c(=O)[nH]c(=O)n3C)cc1,4.6µM*,-21%,10%,5.2µM*,-24%,-27%
CCNC(=O)NC(=O)CN(Cc1ccccc1)CC(C)C(=O)OC (stereo not given),·,·,23%,·,·,·
CCOCCCn1c(SCC(=O)Nc2ccccc2OC)nc2ccccc2c1=O,?,-4%,13%,16µM*,?,?
CSc1ccc(CCNC(=O)Cn2ccc3cc(S(=O)(=O)N4CCCCCC4)ccc32)cc1,15µM*,·,-22%,?,·,·
CC(C(=O)Nc1ccc2[nH]c(=O)[nH]c2c1)N(C)Cc1c(F)cccc1Cl (stereo not given),·,·,-27%,·,·,·
O=C(N/N=C/c1ccc(O)cc1O)c1ccc(NC(=O)C2CCCCC2)cc1,6.5µM*,?,-5%,7.3µM*,8%,?
COc1ccc2nc(/N=C(\N)NC(=O)N3c4ccccc4Sc4ccccc43)nc(C)c2c1,13µM*,-8%,?,16µM*,-29%,16%
CC1CCN(S(=O)(=O)c2ccc(C(=O)Nc3nnc(C4=COCCO4)o3)cc2)CC1,23µM*,1µM*,463%,?,?,1.1µM*
CCN1C(=O)c2cccc3c(S(=O)(=O)N4CCC(C)CC4)ccc1c23,?,·,1%,?,?,·
O=C(NCc1ccncc1)c1c(OCC2CC2)cc(=O)n2c1CCCCC2,·,·,41%,·,·,·
C=C1CC2C(=O)N(Cc3cc(OC)ccc3OC)C(C(=O)OCC)(C(=O)OCC)C1N2C(=O)OC(C)(C)C (stereo not given),21µM*,2%,-1%,?,·,15%
COc1ccc(-n2cc(-c3ccccc3)c3c(N4CC(C)OC(C)C4)ncnc32)cc1 (stereo not given),?,-7%,1%,12µM*,?,2%
CCOC(=O)c1nnn2c1nc(SCC(C)=O)c1ccccc12,1%,-14%,0%,?,28%,15%
O=C(COc1ccc([N+](=O)[O-])cc1)Nc1ccc(N2CCN(C(=O)c3ccco3)CC2)cc1,9.2µM*,-15%,1%,5.8µM*,26%,23%
SMILES,DT40 TDP1 CPT,VP16 counter,12-LOX inh,TDP1 cell noCPT,ELG1 repair inh,RORgamma inh
CCCCN(CC)CCNC(=O)c1ccc2c(Cl)c3c(nc2c1)CCC3,?,-8%,0%,16µM*,25%,-11%
Cc1ccc(S(=O)(=O)/N=C(/Nc2ccc([N+](=O)[O-])cc2[N+](=O)[O-])c2ccccc2)cc1,?,·,?,?,23µM*,·
O=Cc1ccc(OCc2ccccc2)c(Cl)c1,·,·,14%,·,·,·
S=C(Nc1ccccc1)Nc1nccs1,5.2µM*,-13%,-26%,3.7µM*,?,4%
CC(C(=O)NCc1ccccc1Cl)n1ccc2cc(S(=O)(=O)N3CCCCC3)ccc21 (stereo not given),16µM*,·,-11%,16µM*,·,·
Clc1cccc(Nc2nc(-c3ccncc3)nc3ccccc23)c1,-14%,-1%,60%,?,2.6µM*,-5%
Cc1ccc(C(=O)/C=C/c2cn(CC(O)CN3CCc4ccccc43)c3ccccc23)cc1 (stereo not given),?,·,-25%,?,·,·
Nc1c(Cl)cc(Nc2ncccc2[N+](=O)[O-])cc1Cl,·,·,1%,·,·,·
O=C(c1ccc2ncccc2c1)N1CCCCCC1c1nnc(-c2ccccc2)o1 (stereo not given),·,·,23%,·,·,·
CC(C)C(=O)Nc1ccc(COc2ccccc2CN(Cc2ccccc2)C(=O)OC(C)(C)C)cc1,15µM*,·,-51%,15µM*,·,·
CS(=O)(=O)Nc1cccc(-c2nc(NC3CC3)c3ccccc3n2)c1,?,3%,?,?,·,34%
CC(=O)N1CCCC(N2CCN(c3cccc(C(F)(F)F)c3)CC2)C1 (stereo not given),4%,6%,5%,2%,4%,2%
COc1ccccc1NC(=O)Nc1nc(C(N)CCc2ccccc2)cs1 (stereo not given),?,·,?,13µM*,·,·
CCOC(=O)Cc1csc(NC(=O)NC2(C(F)(F)F)Oc3cc(Cl)c(Cl)cc3O2)n1,23µM*,-13%,0.63µM*,?,-28%,?
Cc1[nH]n(-c2ccc(Cl)cc2)c(=O)c1C(=O)c1ccccc1,?,-25%,?,?,-4%,?
